The values below come from PubChem BioAssay (NCI).

The panel holds about 79,000 compounds, 15% with a hit somewhere; the sample as a whole holds those more often. Values without a mark were called inactive. Activity calls are given as the source filed them. Rule as the data show it: active = growth inhibition above about 70%; inactive = the rest.

Assay [1] in a line: NCI Yeast Anticancer Drug Screen. Data for the rad50 strain (AID 155).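 Also: 0% = growth of vehicle-only cultures of the same strain.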 As to conditions: S. cerevisiae rad50 strain growth inhibition, stronger effect = higher value. The method in brief: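 Genetically altered yeast (DNA repair pathway); compound treatment; growth inhibition vs vehicle ctrl.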
Assay [2] can be described thus: NCI Yeast Anticancer Drug Screen. Data for the mec2-1 strain (AID 157). As to conditions: S. cerevisiae mec2-1 strain, stronger effect = higher value. The method in brief: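 Mutant yeast (mec2-1) grown with compound; growth inhibition relative to vehicle control reported.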
The nature of assay [3]: NCI Yeast Anticancer Drug Screen. Data for the sgs1 mgt1 strain (AID 161).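 Also: 0% = growth of cultures given vehicle only.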 As to conditions: S. cerevisiae sgs1 mgt1 strain, stronger effect = higher value. The method in brief: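 Percent growth inhibition was derived by comparing compound-exposed mutant yeast with vehicle-exposed cultures. The strain carries alterations in DNA damage repair.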
Assay [4] can be described thus: NCI Yeast Anticancer Drug Screen. Data for the cln2 rad14 strain (AID 165).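 Also: 0% = growth equal to vehicle treated cultures.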 To be noted: S. cerevisiae cln2 rad14 strain, stronger effect = higher value. The procedure, abridged:
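Readout is yeast growth inhibition versus vehicle-treated controls, using a strain with cln2 and rad14 alterations exposed to compound.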

Assay [5] can be described thus: NCI Yeast Anticancer Drug Screen. Data for the bub3 strain (AID 167). To be noted: S. cerevisiae bub3 mutant strain, stronger effect = higher value. The method in brief: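 Yeast carrying a defined mutation is treated with each compound, and growth is compared with that of vehicle-exposed cells to give inhibition.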
Assay [6] in a line: NCI Yeast Anticancer Drug Screen. Data for the mlh1 rad18 strain (AID 175). To be noted: S. cerevisiae mlh1 rad18 strain growth inhibition, stronger effect = higher value. The method in brief: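 Genetically defined yeast (DNA repair-deficient) exposed to compounds; growth inhibition determined relative to vehicle.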
[7] abbreviates: at 5.0 µM (retest, dose inferred, filed as 0.5).
[8] abbreviates: at 50.0 µM (retest, dose inferred, filed as 5.0).

Regarding `Cc1cc(Br)c2nsnc2c1[N+](=O)[O-]`, the growth inhibition in assay [1] (setting [7]) was 33%; in assay [1] (setting [8]), 94% (active); in assay [1] (at 50.0 µM), 54.4%; in assay [2] (setting [7]) it was 43%; in assay [2] (setting [8]), 97% (active); in assay [2] (at 50.0 µM), 78.5% (active). For the same compound, the growth inhibition in assay [3] (setting [7]) was 30%; in assay [3] (setting [8]), 85% (active); in assay [3] (at 50.0 µM) it was 80.8% (active); in assay [4] (setting [7]), 32%; in assay [4] (setting [8]), 88% (active); in assay [4] (at 50.0 µM), 71.2% (active). Besides, the growth inhibition in assay [5] (setting [7]) was 20%; in assay [5] (setting [8]), 87% (active); in assay [5] (at 50.0 µM), 68.7%; in assay [6] (setting [7]) it was 37%; in assay [6] (setting [8]), 95% (active); in assay [6] (at 50.0 µM), 77.9% (active).

As to `CCCCCCCCCCCCCCCc1ccc(C(=O)C[n+]2ccccc2)cc1`, the growth inhibition is 29% in assay [1] (setting [7]); 96% (active) in assay [1] (setting [8]); 85.8% (active) in assay [1] (at 50.0 µM); 23% in assay [2] (setting [7]); 98% (active) in assay [2] (setting [8]); 89.7% (active) in assay [2] (at 50.0 µM). The growth inhibition was 44% in assay [3] (setting [7]); 98% (active) in assay [3] (setting [8]); 87.7% (active) in assay [3] (at 50.0 µM); 22% in assay [4] (setting [7]); 81% (active) in assay [4] (setting [8]); 54% in assay [4] (at 50.0 µM). In addition, the growth inhibition in assay [5] (setting [7]) is 28%; in assay [5] (setting [8]), 98% (active); in assay [5] (at 50.0 µM), 85.2% (active); in assay [6] (setting [7]), 32%; in assay [6] (setting [8]), 97% (active); in assay [6] (at 50.0 µM) it was 83% (active).

For the compound `COc1cc2c(c(OC)c1OC)-c1ccc(NCc3ccccc3)c(=O)cc1[C@@H](NC(C)=O)CC2`, the growth inhibition in assay [1] (setting [7]) was 17%; in assay [1] (setting [8]), 96% (active); in assay [1] (at 50.0 µM), 49%; in assay [2] (setting [7]), 9%; in assay [2] (setting [8]) it was 89% (active); in assay [2] (at 50.0 µM) it was 80.8% (active). The growth inhibition in assay [3] (setting [7]) is 16%; in assay [3] (setting [8]), 98% (active); in assay [3] (at 50.0 µM), 68.3%; in assay [4] (setting [7]), 18%; in assay [4] (setting [8]) it was 98% (active); in assay [4] (at 50.0 µM) it was 73.7% (active). The growth inhibition in assay [5] (setting [7]) was 14%; in assay [5] (setting [8]), 88% (active); in assay [5] (at 50.0 µM) it was 68.3%; in assay [6] (setting [7]), 16%; in assay [6] (setting [8]), 97% (active); in assay [6] (at 50.0 µM), -53.5%.

With `CN(C)CCN(C)CC(C)(C)C(=O)/C=C/c1ccc(Cl)c(Cl)c1`, the growth inhibition in assay [1] (setting [7]) was 13%; in assay [1] (setting [8]) it was 99% (active); in assay [1] (at 50.0 µM), 96.8% (active); in assay [2] (setting [7]), 4%; in assay [2] (setting [8]) it was 99% (active); in assay [2] (at 50.0 µM), 78.1% (active). In addition, the growth inhibition in assay [3] (setting [7]) was 6%; in assay [3] (setting [8]) it was 99% (active); in assay [3] (at 50.0 µM), 56.2%; in assay [4] (setting [7]) it was -3%; in assay [4] (setting [8]), 98% (active); in assay [4] (at 50.0 µM), 8.2%. Also, the growth inhibition was 6% in assay [5] (setting [7]); 99% (active) in assay [5] (setting [8]); 92.5% (active) in assay [5] (at 50.0 µM); 8% in assay [6] (setting [7]); 99% (active) in assay [6] (setting [8]); 70.5% (active) in assay [6] (at 50.0 µM).

In the case of `CCCN(CCC)C(=O)c1ccc(C)cc1`, the growth inhibition in assay [1] (setting [7]) is 1%; in assay [1] (setting [8]), 21%; in assay [1] (at 50.0 µM), 4.3%; in assay [2] (setting [7]) it was 2%; in assay [2] (setting [8]), 5%; in assay [2] (at 50.0 µM), 97.9% (active). The growth inhibition is 2% in assay [3] (setting [7]); 5% in assay [3] (setting [8]); 0.05% in assay [3] (at 50.0 µM); 3% in assay [4] (setting [7]); 24% in assay [4] (setting [8]); -17.1% in assay [4] (at 50.0 µM). In addition, the growth inhibition in assay [5] (setting [7]) was 3%; in assay [5] (setting [8]), 28%; in assay [5] (at 50.0 µM), 2.9%; in assay [6] (setting [7]) it was -3%; in assay [6] (setting [8]), 17%; in assay [6] (at 50.0 µM), 7.2%.

Turning to `O=C1C(=O)c2cc([N+](=O)[O-])ccc2-c2ccccc21`, the growth inhibition was 45% in assay [1] (setting [7]); 97% (active) in assay [1] (setting [8]); 98.7% (active) in assay [1] (at 50.0 µM); 34% in assay [2] (setting [7]); 97% (active) in assay [2] (setting [8]); 95.8% (active) in assay [2] (at 50.0 µM). In addition, the growth inhibition in assay [3] (setting [7]) was 32%; in assay [3] (setting [8]), 95% (active); in assay [3] (at 50.0 µM), 96.2% (active); in assay [4] (setting [7]), 19%; in assay [4] (setting [8]), 96% (active); in assay [4] (at 50.0 µM) it was 96.3% (active). Moreover, the growth inhibition in assay [5] (setting [7]) was 43%; in assay [5] (setting [8]) it was 89% (active); in assay [5] (at 50.0 µM) it was 98.1% (active); in assay [6] (setting [7]), 54%; in assay [6] (setting [8]), 97% (active); in assay [6] (at 50.0 µM), 97.8% (active).

`O=C1C=CC(=O)N1c1ccc(O)cc1`: the growth inhibition is 15% in assay [1] (setting [7]); 94% (active) in assay [1] (setting [8]); 96.3% (active) in assay [1] (at 50.0 µM); 23% in assay [2] (setting [7]); 98% (active) in assay [2] (setting [8]); 98.4% (active) in assay [2] (at 50.0 µM). The growth inhibition is 18% in assay [3] (setting [7]); 86% (active) in assay [3] (setting [8]); 94.1% (active) in assay [3] (at 50.0 µM); -1% in assay [4] (setting [7]); 98% (active) in assay [4] (setting [8]); 98.3% (active) in assay [4] (at 50.0 µM). Besides, the growth inhibition in assay [5] (setting [7]) is 4%; in assay [5] (setting [8]), 97% (active); in assay [5] (at 50.0 µM) it was 96.8% (active); in assay [6] (setting [7]) it was 11%; in assay [6] (setting [8]), 98% (active); in assay [6] (at 50.0 µM), 91.8% (active).

Take `O=[N+]([O-])c1ccc(Oc2ccccc2Cl)c([N+](=O)[O-])c1`: the growth inhibition in assay [1] (setting [7]) is 13%; in assay [1] (setting [8]), 96% (active); in assay [1] (at 50.0 µM) it was 4.1%; in assay [2] (setting [7]) it was -25%; in assay [2] (setting [8]) it was 95% (active); in assay [2] (at 50.0 µM), 38.1%. In addition, the growth inhibition in assay [3] (setting [7]) was 27%; in assay [3] (setting [8]) it was 97% (active); in assay [3] (at 50.0 µM) it was 63.1%; in assay [4] (setting [7]), 3%; in assay [4] (setting [8]), 86% (active); in assay [4] (at 50.0 µM), 17.9%. Besides, the growth inhibition was 7% in assay [5] (setting [7]); 97% (active) in assay [5] (setting [8]); 44.7% in assay [5] (at 50.0 µM); 29% in assay [6] (setting [7]); 97% (active) in assay [6] (setting [8]); 72.7% (active) in assay [6] (at 50.0 µM).

Consider `CCSc1nc2ccccc2o1`, for which the growth inhibition in assay [1] (setting [7]) was 7%; in assay [1] (setting [8]), 0%; in assay [1] (at 50.0 µM), 54.4%; in assay [2] (setting [7]), 0%; in assay [2] (setting [8]), -1%; in assay [2] (at 50.0 µM) it was 39.6%. The growth inhibition was 6% in assay [3] (setting [7]); 2% in assay [3] (setting [8]); 9.4% in assay [3] (at 50.0 µM); 6% in assay [4] (setting [7]); -2% in assay [4] (setting [8]); 30.6% in assay [4] (at 50.0 µM). Also, the growth inhibition was 3% in assay [5] (setting [7]); -2% in assay [5] (setting [8]); 42.6% in assay [5] (at 50.0 µM); 3% in assay [6] (setting [7]); -3% in assay [6] (setting [8]); -15.7% in assay [6] (at 50.0 µM).
